Bioassay records (PubChem BioAssay)
In the library only some 6.5% were active in any assay of this set; here they are far more common.
HT1080-NT tox – kills 2HG-producing HT-1080-NT fibrosarcoma cells | Potency, µM (highest dose often 46.1 µM), most hits filed as cytotoxic | AID 686970 | HT-1080-NT fibrosarcoma viability, CellTiter-Glo ATP luminescence, 48 h | 360,000 tested, 1.6% active;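 also: NT is the 2HG producing partner of a matched IDH1 knockdown line; nearly all actives have a fitted effect of over 55% in size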
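Fibrosarcoma NT cells, 750 per well in 5% FBS RPMI, were exposed to compound for 48 hours. Viability: CellTiter-Glo luminescence.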
HT1080 IDH1KD tx – kills HT-1080 cells with IDH1 knockdown; 360,000 tested, 2% active; HT-1080 IDH1 knockdown viability, ATP luminescence, 48 h; Potency, µM (doses to about 46.1 µM), most hits filed as cytotoxic
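Cytotoxicity counter-line: IDH1KD HT-1080, 48 h, CellTiter-Glo. Curves classed by r2, magnitude and activity.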
IL1B secr inh – blocks inflammasome-driven IL-1 beta release. THP-1 LPS/ATP IL-1B secretion, AlphaLISA, 16 h; hits give low values. activity change, % at 57.5 µM. 360,000 tested, 4.7% active; in the data active = activity change below about -50%; inconclusive = mostly about -30% to -49%
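THP-1 cells pretreated 1 hr with compounds (up to 57.5 uM final), then stimulated with LPS (250 ng/mL final) plus ATP (1.25 mM final); secreted IL-1B measured by AlphaLISA after 16 hr, decreased signal indicating inhibition.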
TGFb SMAD3 inh – inhibitors of TGF-b signaling; HepG2 CAGA-GFP TGF-b/SMAD3 reporter, GFP fluorescence, 18 h; TGF-beta stimulated, 500 pg/mL final; Potency, µM (highest dose often 46.1 µM), actives largely listed as inhibitors; 410,000 tested, 1.2% active; AID 588855; also: nearly all actives have a fitted effect of over 65% in size
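Inhibition of TGF-beta-driven CAGA-GFP reporter expression in HEPG2 cells is measured by cellular GFP fluorescence after 18 h stimulation with 500 pg/mL recombinant TGF-beta in 1% FBS medium at 37 degrees C.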
Giardia killer – kills Giardia lamblia. AID 540267. 340,000 tested, 0.15% active. Giardia lamblia trophozoite viability. activity change, % at 7.66 µM, hits read low; in the data active = activity change below about -80%; inconclusive = between about -30% and that limit;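 also: parasites exposed to compound for two days anaerobically before the ATP read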
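Anaerobic 48 hrs incubation at 37 deg C of 100 trophozoites/well with test compounds; ATPLite 1-Step luminescence, 15-30 min RT, reports cellular ATP as viability.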
HepG2 viability – kills HepG2 cells in TGF-b inhibitor counter-screen. HepG2 CAGA-GFP viability, ATP luminescence, 18 h. Potency, µM (doses to about 46.1 µM), actives largely listed as cytotoxic. 410,000 tested, 0.76% active. AID 588856
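CellTiter-Glo luminescence gave cytotoxicity after 18 hours at 37 degrees C. The cells were HepG2 CAGA-GFP in 1% FBS DMEM, stimulated with 500 pg/mL TGF-beta after compound addition. %Activity was normalised to no-cell wells (complete cell-killing) and DMSO (no toxicity), and curves were fitted and classified.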
A number is an active result; i = inactive; ? = inconclusive; nt = no result given; [ ] = another dose, or the depositor's remark. Unless noted, calls follow the shape of the dose curve; as a rule, active = well fitted curve in the direction sought with a large enough effect; inconclusive = small, poorly fitted or top-dose-only effect, or another doubt; inactive = no such curve, though single readings can be large; an effect the other way counts as inactive or inconclusive.

SMILES	HT1080-NT tox	HT1080 IDH1KD tx	IL1B secr inh	TGFb SMAD3 inh	Giardia killer	HepG2 viability
C=CCn1c(O)c(C2=c3ccccc3=NC2=O)sc1=Nc1ccc(O)cc1	i	?	-50	?	i	i
OC(c1ccccc1)(c1nc(-c2cccc(F)c2)cs1)C(F)(F)F (stereo unspecified)	18µM	?	i	?	nt	i
CC/C(C)=N/Nc1cccc([N+](=O)[O-])c1	?	9.2µM	i	i	i	i
O=C(NC1CC1)c1cccc2c1C(=O)c1ccc(N3CCC(Cc4ccccc4)CC3)cc1S2(=O)=O	i	i	i	i	i	i
O=C(Nc1ccc(Cl)cc1)C1Cc2c(-c3ccc(Cl)cc3)ccnc2O1 (stereo unspecified)	?	?	i	?	nt	i
Clc1cccc(Cl)c1/C=N/Nc1c(Cl)cncc1Cl	2.31µM	5.17µM	-82.5	i	i	i
O=C(COC(=O)c1ccc(Br)o1)NCCCc1ccccc1	i	i	i	i	i	i
Cc1ccc(Cn2c(C(=O)O)c(CNCc3cccs3)c3ccc(C)cc32)cc1	nt	nt	nt	?	nt	i
O=S(=O)(c1ccc(Cl)cc1)c1cnc2ccccc2n1	?	?	-99	?	i	i
O=c1c(Cl)cc(Cl)nn1-c1ccccc1	?	?	-100.0	?	i	17.8µM
CCOC(=O)c1c(NC(=O)C2=C(C)NC(=S)NC2c2ccc(C)cc2)sc(C)c1C (stereo unspecified)	?	i	-76	i	i	i
CC1(c2cccc(Br)c2)NC(=O)N(CC(=O)NCC2CCCO2)C1=O (stereo unspecified)	i	i	i	i	i	i
CN1CCN(/N=C/c2ccc(-c3ccc([N+](=O)[O-])cc3Cl)o2)CC1	?	?	-81	i	i	i
c1ccc(CN2CCN(c3nc(NCc4ccco4)c4ccccc4n3)CC2)cc1	i	?	-64.0	?	i	i
COc1ccc2c(c1OC)C(=O)N(c1ccccc1)C2=O	i	i	i	i	i	i
O=C(O)CNS(=O)(=O)c1ccc(F)cc1	i	i	i	?	i	i
Cc1cc2[nH]c3c4ccccc4nc(C)c3c2cc1C	15µM	?	-112	13µM	i	18µM
COc1ccc(F)c(CN2CCCC(CO)(Cc3cccc(Cl)c3)C2)c1 (stereo unspecified)	i	i	i	?	i	i
CN(C)c1ccc(C(=O)n2nnc3ccccc32)cc1	?	16µM	nt	i	i	i
COc1cccc(CNC(C)C(=O)Nc2ccc3c(c2)OCCO3)c1 (stereo unspecified)	i	i	-61	i	i	i
O=C1C=C(C#Cc2ccccc2)C[C@@H](c2ccc(F)cc2)C1	?	i	-85	?	nt	i
O=C(NC1CCCCC1)C1c2ccccc2OCC(=O)N1CCc1c[nH]c2ccccc12 (stereo unspecified)	i	26µM	i	nt	nt	nt
CCOc1ccc(NC(=O)CSc2nc(NS(=O)(=O)c3ccc(C)cc3)cc(=O)[nH]2)cc1	i	i	i	i	i	i
Cc1[nH]nc2oc(=O)c(CCO)c(C)c12	i	i[9.24 µM]	i	i	i	i
COc1ccc(/C=C/C(=O)c2ccccc2O)cc1CN1CCOCC1	?	?	i	i	i	i
SMILES	HT1080-NT tox	HT1080 IDH1KD tx	IL1B secr inh	TGFb SMAD3 inh	Giardia killer	HepG2 viability
O=C(COc1ccc(-n2cnnn2)cc1)N1CCN(c2ccc(F)cc2)CC1	i	i	i	i	i	i
Cc1ccc2c(c1)/C(=C/c1ccccc1F)C(=O)N2	i	i	i	i	i	i
CCN(CC)CCN(Cc1cc2cc(C)c(C)cc2[nH]c1=O)C(=S)NCc1ccco1	?	?	-141.9	?	i	i
Cc1ccc(C(=O)O)cc1N1C(=O)c2cccc3c([N+](=O)[O-])ccc(c23)C1=O	16µM	?	i	?	i	i
Fc1ccc(-c2[nH]ncc2CN2CCN(c3ccc(F)cc3)CC2)cc1	i	?	nt	i	i	i
CCOC(=S)SCC(=O)Nc1nc(-c2ccc(Br)cc2)cs1	7.3µM	6.5µM	-100	?	i	i
